From PubChem BioAssay (EPA / NIEHS)
Calls of active or inactive are those of the source. The calls were made as follows: active = hit-call score of the fitted dose curve at least 0.9, where 1 is the maximum; inactive = score below 0.9.

Experiments:
Conditions in all cases: mRNA level, 48 h; actives raise or lower the signal
MYC, MYC (gene 4609) = assay: LTEA_HepaRG_MYC: Life Technologies and Expression Analysis (LTEA) Assay for MYC using HepaRG (AID 2283518)
Outline: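 qRT-PCR read-out of MYC transcript (Fluidigm TaqMan, housekeeping-normalized) after 48 h chemical exposure of HepaRG cells; eight concentrations, top 100 uM, half-log steps. Bidirectional curve fitting against 0.5% DMSO vehicle baseline.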

[1] = read-out: matrix metalloproteinase-3 (MMP3), MMP3 (gene 4314); assay: LTEA_HepaRG_MMP3: Life Technologies and Expression Analysis (LTEA) Assay for matrix metalloproteinase-3 (MMP3) using HepaRG (AID 2283519)
Outline: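 HepaRG cells (~100,000/well) in serum-free induction medium were dosed in duplicate for 48 h with an 8-point half-log series from 100 uM, 0.5% DMSO. MMP3 mRNA was quantified by Fluidigm TaqMan qRT-PCR, normalized to three housekeeping genes.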

[2] = read-out: Paternally Expressed 10 (PEG10), PEG10 (gene 23089); assay: LTEA_HepaRG_PEG10: Life Technologies and Expression Analysis (LTEA) Assay for Paternally Expressed 10 (PEG10) using HepaRG (AID 2283520)
Outline: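 HepaRG, 48 h post-plating → serum-free induction medium → 48 h chemical exposure (duplicate, 8-pt, max 100 uM, half-log, 0.5% DMSO) → lysis in RLT → TaqMan qRT-PCR for PEG10, ACTB/GAPDH/POLR2A normalisation.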

[3] = read-out: Nuclear factor NF-kappa-B p105 subunit (Homo sapiens) (UniProt P19838); assay: LTEA_HepaRG_NFKB1: Life Technologies and Expression Analysis (LTEA) Assay for Nuclear Factor Kappa B Subunit 1 (NFKB1) using HepaRG (AID 2283521);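 also: TaqMan qRT-PCR transcript normalised to ACTB GAPDH and POLR2A housekeeping genes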
Outline: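 HepaRG, 48 h exposure; 8-pt half-log series from 100 uM in 0.5% DMSO; duplicates. Readout: NFKB1 mRNA by qRT-PCR (Fluidigm arrays), housekeeping-normalized. Gain/loss fit vs DMSO baseline.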

[4] = read-out: Protein phosphatase 2A (PPP2R4), PTPA (gene 5524); assay: LTEA_HepaRG_PPP2R4: Life Technologies and Expression Analysis (LTEA) Assay for Protein phosphatase 2A (PPP2R4) using HepaRG (AID 2283522)
Outline: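 Readout is PPP2R4 transcript level by microfluidic qRT-PCR after 48 h chemical treatment of human HepaRG liver cells. Concentrations spanned 100 uM downward in half-log steps; gain or loss of signal was fitted relative to DMSO.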

[5] = read-out: Phosphatase and tensin (PTEN), PTEN (gene 5728); assay: LTEA_HepaRG_PTEN: Life Technologies and Expression Analysis (LTEA) Assay for Phosphatase and tensin (PTEN) using HepaRG (AID 2283523)
Outline: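 HepaRG cells, 48 h after plating, exposed in duplicate for 48 h in serum-free induction medium to 8 half-log concentrations up to 100 uM (0.5% DMSO). PTEN mRNA by qRT-PCR, normalized to ACTB, GAPDH, POLR2A; bidirectional fit versus DMSO.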

[6] = read-out: solute carrier (SLC22A1), SLC22A1 (gene 6580); assay: LTEA_HepaRG_SLC22A1: Life Technologies and Expression Analysis (LTEA) Assay for solute carrier (SLC22A1) using HepaRG (AID 2283524)
Outline: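 Differentiated human HepaRG cells in serum-free induction medium, exposed 48 h in duplicate to 8-point half-log series from 100 µM top in 0.5% DMSO. SLC22A1 mRNA by TaqMan qRT-PCR normalized to ACTB, GAPDH, POLR2A; bidirectional fit versus DMSO.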

[7] = read-out: Pyruvate Dehydrogenase Kinase 4 (PDK4), PDK4 (gene 5166); assay: LTEA_HepaRG_PDK4: Life Technologies and Expression Analysis (LTEA) Assay for Pyruvate Dehydrogenase Kinase 4 (PDK4) using HepaRG (AID 2283525)
Outline: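 HepaRG cells plated 48 h, then switched to serum-free induction medium and exposed in duplicate for 48 h to 8 half-log concentrations from 100 uM in 0.5% DMSO. PDK4 mRNA measured by qRT-PCR, normalized to ACTB, GAPDH and POLR2A; bidirectional fit versus DMSO.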

[8] = read-out: Nuclear factor erythroid 2-related factor 2 (Homo sapiens) (UniProt Q16236); assay: LTEA_HepaRG_NFE2L2: Life Technologies and Expression Analysis (LTEA) Assay for Nuclear factor erythroid 2-related factor 2 (NFE2L2) Transcription Factor using HepaRG (AID 2283527);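 also: TaqMan qRT-PCR transcript level normalised to ACTB GAPDH and POLR2A housekeeping genes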
Outline: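 Differentiated human HepaRG cells, serum-free induction medium, exposed 48 h in duplicate to eight half-log concentrations up to 100 uM in 0.5% DMSO. NFE2L2 mRNA by Fluidigm TaqMan qRT-PCR, normalised to ACTB, GAPDH, POLR2A; bidirectional change versus DMSO.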

[9] = read-out: succinate dehydrogenase complex iron sulfur subunit B (SDHB), SDHB (gene 6390); assay: LTEA_HepaRG_SDHB: Life Technologies and Expression Analysis (LTEA) Assay for succinate dehydrogenase complex iron sulfur subunit B (SDHB) using HepaRG (AID 2283528)
Outline: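 Readout is SDHB transcript level by qRT-PCR, normalised to three housekeeping genes and fitted bidirectionally against 0.5% DMSO vehicle. Human HepaRG cells were treated for 48 h at up to 100 uM.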

[10] = read-out: Signal transducer and activator of transcription 3 (Homo sapiens) (UniProt P40763); assay: LTEA_HepaRG_STAT3: Life Technologies and Expression Analysis (LTEA) Assay for Signal transducer and activator of transcription (STAT3) using HepaRG (AID 2283529)
Outline: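 Differentiated HepaRG cells, serum-free induction medium, dosed 48 h in duplicate, 8 half-log concentrations from 100 uM in 0.5% DMSO. STAT3 mRNA by qRT-PCR, normalised to ACTB, GAPDH, POLR2A; bidirectional fit versus DMSO.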

[11] = read-out: sulfotransferase 2A1 (SULT2A1), SULT2A1 (gene 6822); assay: LTEA_HepaRG_SULT2A1: Life Technologies and Expression Analysis (LTEA) Assay for sulfotransferase 2A1 (SULT2A1) using HepaRG (AID 2283531)
Outline: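 HepaRG, 48 h chemical exposure, 8-pt half-log curve from 100 uM in 0.5% DMSO, duplicates. Readout: TaqMan qRT-PCR of SULT2A1 mRNA, housekeeping-normalized. Bidirectional fit vs DMSO baseline.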

TIMP1, TIMP1 (gene 7076) = assay: LTEA_HepaRG_TIMP1: Life Technologies and Expression Analysis (LTEA) Assay for TIMP1 using HepaRG (AID 2283534)
Outline: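 HepaRG, 48 h exposure, 8-pt half-log series from 100 uM in 0.5% DMSO, duplicates; TIMP1 transcript by Fluidigm qRT-PCR, housekeeping-normalized; bidirectional curve fit vs DMSO baseline.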

[12] = read-out: Tumor necrosis factor receptor 1 (TNFRSF1A), TNFRSF1A (gene 7132); assay: LTEA_HepaRG_TNFRSF1A: Life Technologies and Expression Analysis (LTEA) Assay for Tumor necrosis factor receptor 1 (TNFRSF1A) using HepaRG (AID 2283535)
Outline: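 HepaRG, 48 h plating then 48 h chemical exposure, serum-free induction media; 8-pt CRC from 100 uM, half-log, 0.5% DMSO vehicle, duplicates. Readout: TaqMan qRT-PCR (Fluidigm), housekeeping-gene normalized; bidirectional fit vs DMSO.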

[13] = read-out: Thyroid Hormone Responsive (THRSP), THRSP (gene 7069); assay: LTEA_HepaRG_THRSP: Life Technologies and Expression Analysis (LTEA) Assay for Thyroid Hormone Responsive (THRSP) using HepaRG (AID 2283536)
Outline: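 Differentiated HepaRG cells treated 48 h in serum-free induction medium with 8 half-log concentrations up to 100 uM (0.5% DMSO), duplicates. THRSP mRNA by TaqMan qRT-PCR normalised to ACTB, GAPDH, POLR2A; bidirectional fit versus DMSO.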

[14] = read-out: Cellular tumor antigen p53 (Homo sapiens) (UniProt P04637); assay: LTEA_HepaRG_TP53: Life Technologies and Expression Analysis (LTEA) Assay for Tumor Protein P53 (TP53) using HepaRG (AID 2283537)
Outline: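 Read-out is TP53 transcript level by microfluidic qRT-PCR, normalised to three housekeeping genes and fitted bidirectionally against DMSO. Human HepaRG cells received compounds for 48 h, highest concentration 100 uM.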

[15] = read-out: NAD(P)H dehydrogenase [quinone] 1 (NQO1), NQO1 (gene 1728); assay: LTEA_HepaRG_NQO1: Life Technologies and Expression Analysis (LTEA) Assay for NAD(P)H dehydrogenase [quinone] 1 (NQO1) using HepaRG (AID 2283526)
Outline: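 HepaRG, 48 h post-plating → serum-free induction medium → test chemical 48 h (duplicate, 100 uM top, half-log x8, 0.5% DMSO) → RNA isolation → qRT-PCR, ACTB/GAPDH/POLR2A normalization; bidirectional curve fit vs DMSO baseline.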

[16] = read-out: Transforming Growth Factor (TGFB1), TGFB1 (gene 7040); assay: LTEA_HepaRG_TGFB1: Life Technologies and Expression Analysis (LTEA) Assay for Transforming Growth Factor (TGFB1) Transporter using HepaRG (AID 2283533)
Outline: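 qRT-PCR readout of TGFB1 transcript in HepaRG lysates, normalized to three housekeeping genes; gain or loss of signal fitted relative to 0.5% DMSO vehicle. Exposure: 48 h, 8-point curve from 100 uM, duplicate wells.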

Measured: AC50

Sequence of Nuclear factor erythroid 2-related factor 2 (Homo sapiens) (Q16236 whole entry, looked up): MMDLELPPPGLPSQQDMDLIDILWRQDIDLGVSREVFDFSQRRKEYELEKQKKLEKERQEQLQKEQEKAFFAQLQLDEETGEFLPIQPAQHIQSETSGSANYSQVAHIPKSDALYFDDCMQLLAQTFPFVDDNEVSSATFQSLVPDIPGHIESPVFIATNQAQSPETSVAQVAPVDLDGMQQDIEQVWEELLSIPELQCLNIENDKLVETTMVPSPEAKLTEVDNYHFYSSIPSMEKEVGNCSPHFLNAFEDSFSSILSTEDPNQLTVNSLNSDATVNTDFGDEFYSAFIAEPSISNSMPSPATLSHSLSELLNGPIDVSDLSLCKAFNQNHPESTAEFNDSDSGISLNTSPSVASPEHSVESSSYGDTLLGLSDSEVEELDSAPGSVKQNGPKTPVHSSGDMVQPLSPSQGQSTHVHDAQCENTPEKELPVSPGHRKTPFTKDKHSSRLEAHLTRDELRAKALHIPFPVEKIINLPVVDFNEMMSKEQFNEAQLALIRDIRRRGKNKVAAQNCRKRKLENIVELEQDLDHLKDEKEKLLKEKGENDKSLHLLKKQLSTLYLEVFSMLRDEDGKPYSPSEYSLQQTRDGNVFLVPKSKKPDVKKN
Sequence of Signal transducer and activator of transcription 3 (Homo sapiens) (P40763 whole entry, looked up): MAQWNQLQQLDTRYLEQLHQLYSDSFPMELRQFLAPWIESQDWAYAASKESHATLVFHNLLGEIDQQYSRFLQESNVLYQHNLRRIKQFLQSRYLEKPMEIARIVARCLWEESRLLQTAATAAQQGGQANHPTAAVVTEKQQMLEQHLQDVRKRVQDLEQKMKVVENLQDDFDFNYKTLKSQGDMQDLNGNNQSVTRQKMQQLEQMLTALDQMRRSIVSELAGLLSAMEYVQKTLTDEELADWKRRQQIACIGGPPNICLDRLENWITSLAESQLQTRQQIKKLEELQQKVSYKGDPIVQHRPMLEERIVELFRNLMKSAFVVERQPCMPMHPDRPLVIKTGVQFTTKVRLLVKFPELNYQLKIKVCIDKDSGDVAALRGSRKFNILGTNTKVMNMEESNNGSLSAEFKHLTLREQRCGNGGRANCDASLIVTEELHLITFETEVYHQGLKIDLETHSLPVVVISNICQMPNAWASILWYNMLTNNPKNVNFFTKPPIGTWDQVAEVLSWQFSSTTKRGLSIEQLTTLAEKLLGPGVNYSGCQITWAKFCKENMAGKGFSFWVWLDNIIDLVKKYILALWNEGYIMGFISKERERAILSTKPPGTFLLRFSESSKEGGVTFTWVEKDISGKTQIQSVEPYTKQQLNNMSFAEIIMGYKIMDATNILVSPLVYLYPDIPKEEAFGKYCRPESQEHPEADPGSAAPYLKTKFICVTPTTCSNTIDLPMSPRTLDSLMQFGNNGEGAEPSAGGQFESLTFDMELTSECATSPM
Sequence of Cellular tumor antigen p53 (Homo sapiens) (P04637 whole entry, looked up): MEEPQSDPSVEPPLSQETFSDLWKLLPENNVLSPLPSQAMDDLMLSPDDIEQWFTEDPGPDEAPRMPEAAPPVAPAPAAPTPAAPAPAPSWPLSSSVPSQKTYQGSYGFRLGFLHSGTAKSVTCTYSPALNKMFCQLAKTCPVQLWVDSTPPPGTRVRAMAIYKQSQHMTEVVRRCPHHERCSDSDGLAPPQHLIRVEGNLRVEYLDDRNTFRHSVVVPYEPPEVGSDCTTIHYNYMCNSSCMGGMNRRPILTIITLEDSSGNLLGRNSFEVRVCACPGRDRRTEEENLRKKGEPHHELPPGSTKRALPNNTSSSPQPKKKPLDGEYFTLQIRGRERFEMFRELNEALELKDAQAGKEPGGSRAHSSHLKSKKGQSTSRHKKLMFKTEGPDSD
Sequence of Nuclear factor NF-kappa-B p105 subunit (Homo sapiens) (P19838 whole entry, looked up): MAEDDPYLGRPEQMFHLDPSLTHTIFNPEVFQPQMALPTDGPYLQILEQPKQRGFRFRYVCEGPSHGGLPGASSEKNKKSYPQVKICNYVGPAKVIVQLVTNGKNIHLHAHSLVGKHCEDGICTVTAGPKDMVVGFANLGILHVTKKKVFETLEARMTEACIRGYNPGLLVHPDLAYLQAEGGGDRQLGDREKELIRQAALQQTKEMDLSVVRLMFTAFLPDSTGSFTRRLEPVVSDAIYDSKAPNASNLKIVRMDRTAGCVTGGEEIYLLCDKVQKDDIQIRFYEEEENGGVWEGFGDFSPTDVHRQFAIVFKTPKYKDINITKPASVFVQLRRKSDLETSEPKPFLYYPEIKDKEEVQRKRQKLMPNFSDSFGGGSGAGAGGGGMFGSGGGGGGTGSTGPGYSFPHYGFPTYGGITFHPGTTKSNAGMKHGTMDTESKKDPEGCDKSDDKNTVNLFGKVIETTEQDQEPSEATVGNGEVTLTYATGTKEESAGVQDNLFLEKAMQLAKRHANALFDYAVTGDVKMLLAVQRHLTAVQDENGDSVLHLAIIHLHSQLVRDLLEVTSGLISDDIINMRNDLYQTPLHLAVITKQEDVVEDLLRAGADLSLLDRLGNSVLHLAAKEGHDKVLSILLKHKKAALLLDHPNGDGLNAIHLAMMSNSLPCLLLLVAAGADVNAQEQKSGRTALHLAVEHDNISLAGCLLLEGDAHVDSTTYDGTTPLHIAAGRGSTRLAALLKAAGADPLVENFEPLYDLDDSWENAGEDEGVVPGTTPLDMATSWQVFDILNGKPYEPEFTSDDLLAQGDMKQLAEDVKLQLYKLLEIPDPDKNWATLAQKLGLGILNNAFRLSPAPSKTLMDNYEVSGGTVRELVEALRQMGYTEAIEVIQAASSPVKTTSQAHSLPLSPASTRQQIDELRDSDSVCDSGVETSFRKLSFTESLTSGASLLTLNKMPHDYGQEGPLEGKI

CCC(C)(C)C1CCC(O)CC1 (configuration not stated)
not listed: [15] | [16]
inactive: all other assays above

CCCCC(CC)COC(=O)CCCCC(=O)OCc1ccccc1 (configuration not stated)
not listed: [3] | [16]
inactive: all other assays above

CCCOC(=O)c1ccc(O)cc1
active: [12] 779 nM
not listed: [2] | [3] | [15] | [16]
inactive: all other assays above

c1ccc2cc3c(ccc4ccccc43)cc2c1
active: MYC, MYC (gene 4609) 13.4 µM | [2] 12.1 µM | [6] 18.6 µM | [7] 22.9 µM | [10] 8.31 µM | [11] 13.3 µM | TIMP1, TIMP1 (gene 7076) 10.2 µM | [13] 5.27 µM
not listed: [3] | [15]
inactive: all other assays above
